Assay results published in article PMC8384837, “Expanding the binding specificity for RNA recognition by a PUF domain”.

The sequences below were run against PUM1 PUF domain R3-GHG (Homo sapiens, UniProt Q14671 828-1176, C935G;R936H;Q939G) (assay: yeast three-hybrid, YBZ-1, SC-Leu-His + 0.5 mM 3-AT, 4 days). Details: tags: N-Gal4 AD-HA kept; label: inside an RPR1-promoter hybrid RNA with tandem MS2 sites; ssRNA.
In short: (§1)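 A centromeric plasmid in strain YBZ-1 co-expressed Pumilio-1 PUF domain libraries, randomized at the three base-contacting residues of each repeat, with matching RNA elements; the strain carries a LexA–MS2 coat fusion and a HIS3 reporter. After four days on SC-Leu (input) or SC-Leu-His + 0.5 mM 3-AT (selection), the repeat regions were PCR-amplified and Illumina-sequenced. The interaction score is the log change in variant frequency from input to selection, using log2 and a pseudocount of 1 where absent.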
“GGCUAGAACUAGUGGAUCCCCCGGCGCCCGGCGGCUCGAGCCCGGGUAAGUGUAAAUAGUCUGCAUGCCGCCGGGCGCCAUGCCUGCAGGUCGACUCUAGAAAACAUG” was tested, and the binding signal was 3.44 log2 enrichment (interaction score).
For “GGCUAGAACUAGUGGAUCCCCCGGCGCCCGGCGGCUCGAGCCCGGGUAAGUGUAAGUAGUCUGCAUGCCGCCGGGCGCCAUGCCUGCAGGUCGACUCUAGAAAACAUG”, the binding signal was 1.95 log2 enrichment (interaction score).
“GGCUAGAACUAGUGGAUCCCCCGGCGCCCGGCGGCUCGAGCCCGGGUAAGUGUAAUUAGUCUGCAUGCCGCCGGGCGCCAUGCCUGCAGGUCGACUCUAGAAAACAUG” was tested, and the binding signal was 1.43 log2 enrichment (interaction score).

These sequences were tested against T1, PUM1 PUF domain R6-RWR (Homo sapiens, UniProt Q14671 828-1176, N1043R;Y1044W;Q1047R) in the same assay as above. Details: tags: N-Gal4 AD-HA kept; label: inside an RPR1-promoter hybrid RNA with tandem MS2 sites; ssRNA.
T1 sequence: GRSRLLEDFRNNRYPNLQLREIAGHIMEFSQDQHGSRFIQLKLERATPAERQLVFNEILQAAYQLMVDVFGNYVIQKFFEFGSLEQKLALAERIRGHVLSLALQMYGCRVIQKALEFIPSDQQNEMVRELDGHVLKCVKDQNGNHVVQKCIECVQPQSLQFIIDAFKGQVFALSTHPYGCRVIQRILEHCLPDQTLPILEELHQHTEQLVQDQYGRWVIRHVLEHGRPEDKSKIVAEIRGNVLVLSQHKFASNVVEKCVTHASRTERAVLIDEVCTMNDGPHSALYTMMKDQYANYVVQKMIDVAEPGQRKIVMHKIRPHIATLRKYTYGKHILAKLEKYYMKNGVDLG
In short: as §1
“GGCUAGAACUAGUGGAUCCCCCGGCGCCCGGCGGCUCGAGCCCGGGUAAGUGCAAAUAGUCUGCAUGCCGCCGGGCGCCAUGCCUGCAGGUCGACUCUAGAAAACAUG” was tested, and the binding signal was 1.4 log2 enrichment (interaction score).
With “GGCUAGAACUAGUGGAUCCCCCGGCGCCCGGCGGCUCGAGCCCGGGUAAGUGUAAAUAGUCUGCAUGCCGCCGGGCGCCAUGCCUGCAGGUCGACUCUAGAAAACAUG” the binding signal was 6.07 log2 enrichment (interaction score).
With “GGCUAGAACUAGUGGAUCCCCCGGCGCCCGGCGGCUCGAGCCCGGGUAAGUGAAAAUAGUCUGCAUGCCGCCGGGCGCCAUGCCUGCAGGUCGACUCUAGAAAACAUG” the binding signal was 4.83 log2 enrichment (interaction score).
“GGCUAGAACUAGUGGAUCCCCCGGCGCCCGGCGGCUCGAGCCCGGGUAAGUGGAAAUAGUCUGCAUGCCGCCGGGCGCCAUGCCUGCAGGUCGACUCUAGAAAACAUG” was tested, and the binding signal was 1.16 log2 enrichment (interaction score).
